D1 agonist = Allosteric Agonists of the Human D1 Dopamine Receptor: qHTS | activation, % at 2 µM | AID 504660, 2011 | 360,000 compounds, 1% hits | D(1A) dopamine receptor (Homo sapiens), P21728 | HEK293 T-REx D1 cells, calcium flux, agonist mode; also: 0% is about no effect
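Agonism was scored from calcium flux recorded over 180 s (1 read/s) after pintool compound addition, following a 10-cycle baseline. Cells were inducible force-coupled HEK293 TREx D1, plated overnight at 30 C and loaded with no-wash calcium dye.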
D1 antag = Antagonist of Human D 1 Dopamine Receptor: qHTS; 360,000 compounds, 3.2% hits; HEK293 TREx D1 cells, calcium flux, dopamine EC80; hits give low values; D(1A) dopamine receptor (Homo sapiens), P21728; activity change, negative = inhibition, % at 10 µM; in the data active = activity change below about -30%; also: % is scaled to controls: 0 for no effect and ±100 for the full control effect
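Kinetic fluorescence of a calcium dye serves as the read-out. D1-expressing Hek293 Trex cells, induced overnight at 30 C, are exposed to compound for 180 s before an EC80 dopamine addition, then read 180 s further.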
D1 potentiator = Potentiators of Human D1 Dopamine Receptor: qHTS | D(1A) dopamine receptor (Homo sapiens), P21728 | HEK293 TREx D1 cells, calcium flux, dopamine EC20 potentiation | potentiation, % at 10 µM | 360,000 compounds, 0.036% hits | AID 504651, 2011; in the data active = potentiation above about 30%; also: 0% is about no effect
TRHR ag = qHTS for Small Molecule Agonists and Allosteric Enhancers of Human TRH Receptor: Primary Screen for Agonists; Thyrotropin-releasing hormone receptor (Homo sapiens), P34981; TRHR cells, calcium flux fluo-8, FDSS agonist mode; 360,000 compounds, 0.18% hits; AID 493084, 2011; activation, % at 2 µM; also: 0% is about no effect
Target sequence (P34981 whole entry, looked up): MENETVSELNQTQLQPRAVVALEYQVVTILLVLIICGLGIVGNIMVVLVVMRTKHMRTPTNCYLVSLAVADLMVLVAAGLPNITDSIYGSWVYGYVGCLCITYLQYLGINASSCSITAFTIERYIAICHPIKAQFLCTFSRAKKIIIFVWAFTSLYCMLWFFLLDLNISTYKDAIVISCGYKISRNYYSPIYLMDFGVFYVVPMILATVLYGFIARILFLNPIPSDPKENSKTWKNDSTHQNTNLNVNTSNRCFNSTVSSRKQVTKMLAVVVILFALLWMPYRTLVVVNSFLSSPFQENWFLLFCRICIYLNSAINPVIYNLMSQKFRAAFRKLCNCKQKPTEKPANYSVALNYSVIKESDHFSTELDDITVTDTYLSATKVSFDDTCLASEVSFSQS
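TRHR-expressing cells loaded with fluo-8 calcium dye; 23 nL library compound pin-transferred, kinetic FDSS fluorescence (Ex 480/Em 530) recorded about 180 s for agonist-induced calcium release, before a 10 nM TRH EC20 addition for potentiator mode.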
TRHR PAM = qHTS for Small Molecule Agonists and Allosteric Enhancers of Human TRH Receptor: Primary Screen for Enhancers | Thyrotropin-releasing hormone receptor (Homo sapiens), P34981 | TRHR cells, fluo-8 calcium fluorescence, EC20 TRH enhancement | enhancement, % at 2 µM | 360,000 compounds, 0.66% hits; in the data active = enhancement above about 30%; also: 0% is about no effect
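Enhancer read-out: after compound pinning and an initial kinetic agonist-mode read, an EC20 of TRH (10 nM final) was injected and fluo-8 calcium signal (Ex 480/Em 530) followed at 1 s/cycle for 100 cycles in TRHR-expressing cells.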
* = called active by the depositor; . = no result given. Rows were chosen to be rich in hits. Some 4.6% of all compounds tested hit in one or more screens of this group. Rule as the data show it, unless noted: active = activation above about 30%; inactive = the rest.

SMILES	D1 agonist	D1 antag	D1 potentiator	TRHR ag	TRHR PAM
COc1ccc(S(=O)(=O)NCc2ccccn2)cc1OC	5.2	-5.4	-7.0	0.1	-2.2
Cc1nc2ccc(S(=O)(=O)N3CCN(S(=O)(=O)c4c(F)cccc4F)CC3)cc2s1	4.4	-8.4	27.8	0.3	1.2
Cc1ccc(-c2nc3scc(CCNS(=O)(=O)c4ccc(C)c(C)c4)n3n2)cc1	5.7	.	-1.3	0.7	-1.6
Cc1ccc(Cl)cc1N1CCN(C(=O)c2cc(S(=O)(=O)N3CCCC3)cn2C)CC1	2.0	4.7	0.2	0.0	-4.1
CCc1nn(C(CC)C(=O)NCc2ccc(F)cc2)c(=O)c2cc3occc3n12 (configuration not stated)	-0.7	-15.8	-2.2	-2.2	-3.8
Cc1cc(-c2ccc(C)c(S(=O)(=O)NCCCN3CCCCCC3)c2)on1	0.4	1.9	9.3	0.7	12.1
O=C(/C=C/c1ccco1)NC(=S)Nc1cccc([N+](=O)[O-])c1	4.0	-21.6	-4.5	-0.6	32.3*
COc1ccc(C(C(=O)NCC2CCCO2)N(C(=O)Cn2nnc3ccccc32)c2ccc(NC(C)=O)cc2)c(OC)c1 (configuration not stated)	18.1	-67.1*	-7.2	0.6	-0.3
CCCSc1nc2c(c(=O)[nH]1)C(c1ccc(F)cc1F)CC(=O)N2 (configuration not stated)	36.9*	-1.1	2.0	0.4	-9.7
CCCCn1cc(S(=O)(=O)c2ccc(CC)cc2)c(=O)c2cc(F)c(N3CCCC(C)C3)cc21 (configuration not stated)	2.5	17.0	-0.2	-0.9	38.8*
Cc1nc(-c2ccccc2)sc1CCNS(=O)(=O)c1ccccc1	4.0	-6.8	-3.1	-0.3	-2.9
CCN(CC)c1ccc(NC(=O)c2cc(C)nc3c2c(C)nn3-c2ccc(C)cc2)c(C)c1	1.8	-3.0	4.3	0.6	-18.2
Cc1ccc(N(Cc2cccs2)C(=O)c2ccccc2)cc1	1.4	-34.4*	-1.1	0.0	2.0
Cc1ccc(-n2ncc(C(=O)Nc3ccc4c(c3)OCO4)c2C2CCN(C(=O)OC(C)(C)C)CC2)cc1	0.5	-1.9	-2.1	0.2	3.4
CCOc1ccc(CN2CCN(c3ncnc4sc5c(c34)CC(C)CC5)CC2)cc1 (configuration not stated)	-1.8	-33.3*	-1.1	0.4	1.3
Cn1c2c(c(=O)n(C)c1=O)C(C(F)(F)F)(C(F)(F)F)N=C(CCC1CCCCC1)N2	18.0	-52.3*	-8.4	1.6	-3.9
CCc1ccc2occ(CC(=O)Nc3ccccc3C(F)(F)F)c2c1	21.8	10.5	-2.0	-1.1	6.6
Cc1cccc(NC(=O)c2c(Br)sc3c2CCCC3)c1	0.4	-27.2	-1.5	-0.3	-9.5
CCN(CC)CCNC(=O)CCc1c(C)nc2c(c(C)nn2-c2ccc(C)cc2)c1C	16.5	2.8	-15.5	-0.9	30.1*
Cc1ccc(CNC(=O)C2CCN(C(=O)c3ccc(-n4ccc5ccccc54)s3)CC2)cc1	2.6	1.1	-1.6	0.4	2.5
O=C(CCc1nc2ccccc2c(=O)[nH]1)NCc1ccccn1	0.9	-30.4*	-15.0	0.2	0.2
CCOC(=O)c1c(CC(C)C)csc1/N=C/C1C(=O)CC(C)(C)CC1=O	32.4*	-3.7	-2.4	11.8	12.9
CCNC(=O)/C(=C\c1ccc2c(c1)OCO2)NC(=O)c1ccc(Br)cc1	1.0	10.7	-4.3	0.0	0.6
Cc1nn(C)c(Cl)c1CN1CCCC(C(=O)Nc2cccc(-n3cccn3)c2)C1 (configuration not stated)	5.3	-34.8*	-3.1	0.3	7.3
Cn1nc(C(=O)NCCCN2CCCCC2)c2c1-c1ccccc1SC2	4.8	-30.5*	-5.5	1.7	-11.3
C=CCOC(=O)C1=C(C)NC(=O)NC1/C=C/c1ccccc1 (configuration not stated)	1.2	-30.5*	-3.9	-0.4	4.3
C/C(=N\OCc1nc2ccccc2c(=O)n1/N=C/c1cc(C)cc([N+](=O)[O-])c1O)c1ccccc1	11.8	-32.6*	-0.1	0.4	-0.8
CCSc1oc(-c2ccccc2)nc1S(=O)(=O)c1ccccc1	1.5	11.4	10.4	-0.8	8.4
COC(=O)C1=NN(C(=O)c2cccc(Cl)c2)C(O)(C(C)(C)C)C1 (configuration not stated)	31.1*	-15.2	-7.3	5.6	5.8

Screening data as filed in PubChem.
